The source made the active and inactive calls. Unless noted, no rule for the calls is given here.

Assay [1] can be described thus: A549 cell viability effects, profiling panel, calcein-AM fluorescence, 48 h, basal (AID 1162). Also: test concentration not given here. Particulars: higher = more signal.
Assay [2] in a line: adipocyte viability effects, profiling panel, cell-based, 3T3-L1 adipocytes, calcein-AM fluorescence, 48 h, basal (AID 1163). Also: test concentration not given here. Particulars: 3T3-L1 adipocytes viability, higher = more signal.
The nature of assay [3]: HepG2 cell viability effects, profiling panel, calcein-AM fluorescence, 48 h, basal (AID 1164). Also: test concentration not given here. Particulars: higher = more signal.
Assay [4] in a line: MM1S cell viability effects, profiling panel, calcein-AM fluorescence, 48 h, basal (AID 1165).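 Also: viability of MM1S multiple myeloma cells under basal unstimulated conditions; test concentration not given here.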 Particulars: higher = more signal.
A short description of assay [5]: basal RPMI8226 viability, no added stimulus, profiling panel, cell-based, calcein-AM fluorescence, 48 h, PK04 Diversity Set (AID 1166).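 Also: cells grown under basal conditions without added stimulus; test concentration not given here.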 Particulars: RPMI8226 myeloma viability, higher = more signal.
The nature of assay [6]: basal HepG2 mitochondrial membrane potential changes, profiling panel, cell-based, JC-1 fluorescence, 24 h, 100 nL compound (AID 1167). Also: test concentration not given here. Particulars: higher = more signal.
The nature of assay [7]: basal 3T3-L1 adipocyte mitochondrial potential changes, profiling panel, cell-based, JC-1 fluorescence, 3T3-L1 adipocytes, 24 h, 100 nL compound (AID 1168). Also: test concentration not given here. Particulars: JC-1 mitochondrial fluorescence, higher = more signal, called active from +8 up or from −8 down.
A short description of assay [8]: basal RPMI8226 mitochondrial membrane potential changes, profiling panel, cell-based, JC-1 fluorescence, 24 h, 100 nL compound (AID 1169). Also: test concentration not given here. Particulars: RPMI8226 myeloma, JC-1 mitochondrial potential fluorescence, higher = more signal.
Assay [9] in a line: basal MM1S mitochondrial membrane potential changes, profiling panel, cell-based, JC-1 fluorescence, 24 h, 100 nL compound (AID 1170). Also: test concentration not given here. Particulars: higher = more signal.
Assay [10] can be described thus: A549 lung cancer cell viability effects, profiling panel, resazurin fluorescence, 24 h, PK04 Diversity Set (AID 1171). Also: test concentration not given here. Particulars: higher = more signal, called active from +8 up or from −8 down.
A short description of assay [11]: HepG2 liver cancer cell viability effects, profiling panel, resazurin fluorescence, 24 h, PK04 Diversity Set (AID 1172). Also: test concentration not given here. Particulars: higher = more signal. For orientation: The colour change of resazurin is a common sign of viable cells or microbes.
A short description of assay [12]: basal S. cerevisiae growth modulation, no modifier, primary screen, OD600, strain BY4716, 24 h, basal condition (AID 1173). Particulars: OD600, 24 h, higher = more signal, called active from +8 up or from −8 down.
Assay [13] in a line: MM1S myeloma cell viability, profiling panel, resazurin fluorescence, basal, 24 h, PK04 Diversity Set (AID 1174). Also: test concentration not given here. Particulars: higher = more signal, called active from +8 up or from −8 down.
Assay [14] addresses Dihydroorotate dehydrogenase (quinone), mitochondrial (Plasmodium falciparum (isolate 3D7)) (UniProt Q08210). In words: PfDHODH enzyme inhibitors, primary screen, biochemical, C-terminal His tag, absorbance 600 nm (AID 1175).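 Also: recombinant parasite enzyme with a five histidine tag at its C terminus; test concentration not given here.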 Particulars: DCIP absorbance 600 nm, higher = more signal, called active from +8 up or from −8 down.
A short description of assay [15]: P. aeruginosa biofilm formation inhibitors, primary screen, strain PAO1, LB-PBS medium, absorbance 600 nm (AID 1176). Also: test concentration not given here. Particulars: P. aeruginosa PAO1 growth/biofilm, A600, 12 h; higher = more signal.
The nature of assay [16]: S. cerevisiae RM11-1a growth modifiers, primary screen, strain RM11-1a, OD600, basal, 24 h (AID 1177).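 Also: cultures grown under basal conditions with no added stressor; test concentration not given here.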 Particulars: OD600, 24 h, higher = more signal, called active from +8 up or from −8 down.
The nature of assay [17]: E. coli acrAB mutant growth effects, primary screen, E. coli filamentation inducers, strain DRC39, OD650, 24 h (AID 1178).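 Also: growth measured as culture turbidity by optical density at 650 nm; test concentration not given here.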 Particulars: higher = more signal, called active from +8 up or from −8 down.
The nature of assay [18]: E. coli acrAB mutant growth effects, primary screen, E. coli filamentation inducers, strain DRC39, OD650, 48 h (AID 1179).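 Also: screen aims at cell division blockers that make cells filament.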 Particulars: E. coli DRC39 delta-acrAB growth, higher = more signal, called active from +8 up or from −8 down.
The nature of assay [19]: RPMI8226 myeloma cell viability, profiling panel, resazurin fluorescence, basal, 24 h, PK04 Diversity Set (AID 1180).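 Also: RPMI8826 multiple myeloma cell line at 5000 cells per well; test concentration not given here.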 Particulars: higher = more signal.
The target of assay [20] is E3 ubiquitin-protein ligase XIAP (Homo sapiens) (UniProt P98170). In words: XIAP binders, primary screen, biophysical, small-molecule microarray, fluorescence 635 nm (AID 1181).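 Also: score merges 667 nm emission and signal to noise over triplicate slides.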 Particulars: small-molecule microarray binding, higher = more signal.
Chain of E3 ubiquitin-protein ligase XIAP (Homo sapiens) (P98170 whole entry, looked up): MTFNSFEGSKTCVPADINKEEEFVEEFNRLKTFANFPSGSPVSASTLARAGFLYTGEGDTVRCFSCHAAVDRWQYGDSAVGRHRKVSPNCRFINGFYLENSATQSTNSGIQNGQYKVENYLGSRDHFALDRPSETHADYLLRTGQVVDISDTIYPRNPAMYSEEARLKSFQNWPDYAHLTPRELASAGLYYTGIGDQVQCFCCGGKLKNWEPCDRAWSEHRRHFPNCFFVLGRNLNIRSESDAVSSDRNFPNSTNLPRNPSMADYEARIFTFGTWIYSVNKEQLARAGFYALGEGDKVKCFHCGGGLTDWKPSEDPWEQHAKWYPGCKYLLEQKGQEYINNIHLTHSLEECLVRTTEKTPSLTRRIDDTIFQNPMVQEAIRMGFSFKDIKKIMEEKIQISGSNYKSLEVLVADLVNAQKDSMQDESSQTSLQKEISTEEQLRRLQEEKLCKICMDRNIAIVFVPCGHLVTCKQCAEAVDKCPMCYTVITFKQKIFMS

Chain of Dihydroorotate dehydrogenase (quinone), mitochondrial (Plasmodium falciparum (isolate 3D7)) (Q08210 whole entry, looked up): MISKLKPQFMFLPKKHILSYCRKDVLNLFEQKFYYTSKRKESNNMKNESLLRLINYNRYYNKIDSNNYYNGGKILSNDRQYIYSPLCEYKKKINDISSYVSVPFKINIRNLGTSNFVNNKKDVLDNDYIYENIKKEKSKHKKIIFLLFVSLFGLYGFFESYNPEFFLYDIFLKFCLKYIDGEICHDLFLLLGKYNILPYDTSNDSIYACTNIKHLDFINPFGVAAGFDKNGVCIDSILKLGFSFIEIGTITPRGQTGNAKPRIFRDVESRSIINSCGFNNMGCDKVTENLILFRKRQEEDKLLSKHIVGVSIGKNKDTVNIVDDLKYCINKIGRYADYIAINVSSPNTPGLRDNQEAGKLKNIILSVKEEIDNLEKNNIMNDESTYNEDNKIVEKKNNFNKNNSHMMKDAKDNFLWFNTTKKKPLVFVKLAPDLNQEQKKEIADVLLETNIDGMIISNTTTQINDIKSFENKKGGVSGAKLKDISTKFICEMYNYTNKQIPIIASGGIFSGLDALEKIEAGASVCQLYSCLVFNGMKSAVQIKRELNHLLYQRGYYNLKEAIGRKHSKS

In the case of `O=C1O[C@@H](c2ccccc2)[C@@H](c2ccccc2)N2[C@@H](c3ccc(OCCO)cc3)[C@]3(C(=O)Nc4ccc(C#CC5=CCCCC5)cc43)[C@@H](C(=O)NC[C@H](O)c3ccccc3)[C@H]12`, the z-score in assay [1] was 0.152; in [2] it was 1.49; in assay [3], 0.348; in assay [4] it was 0.0056; in assay [5], -2.81; in [6], -1.93. Further, the z-score in assay [7] was -0.106 (inactive); in assay [8] it was -0.875; in [9] it was -1.24; in assay [10], -0.956 (inactive); in assay [11], -0.661; in assay [12], 1.49 (inactive). Besides, the z-score in [13] was -1.94 (inactive); in assay [15] it was 3.14 (inactive); in [16], 2.72 (inactive); in assay [17] it was -0.107 (inactive); in [18], -0.245 (inactive); in assay [19], -3.11. Also, the composite z-score was -0.729 (inactive) in [14] and -0.118 in assay [20].

As to `CCOC(=O)[C@@H]1CCCCN1C(=O)C(=O)OC`, the z-score in assay [1] was -0.856; in [2] it was -0.116; in [3], 0.0129; in [4], 0.143; in assay [5], 0.13; in assay [6], -0.684. Further, the z-score in assay [7] is -0.603 (inactive); in assay [8], -0.0109; in [9], 0.0743; in [10], -0.599 (inactive); in assay [11] it was -0.165; in assay [12] it was 0.016 (inactive). Also, the z-score was -0.05 (inactive) in [13]; -0.255 (inactive) in [15]; 0.245 (inactive) in assay [16]; -0.26 (inactive) in assay [17]; -0.253 (inactive) in assay [18]; -0.64 in assay [19]. Also, the composite z-score is 0.0044 (inactive) in assay [14] and 0.269 in [20].

With `CCC#CCN(Cc1ccccc1Br)[C@H](/C=C/C1CC1)[C@@H](O)Cc1ccccc1`, the z-score in assay [1] is -0.382; in [2] it was 0.929; in assay [3] it was -0.713; in assay [4], -2.23; in assay [5] it was -3.31; in [6], -1.28. In addition, the z-score in assay [7] is -0.611 (inactive); in assay [8] it was -0.774; in [9], -1.39; in assay [10], 2.76 (inactive); in assay [11], 2.23; in assay [12], -3.06 (inactive). Moreover, the z-score is 1.93 (inactive) in [13]; 0.686 (inactive) in assay [15]; -2.7 (inactive) in assay [16]; 1.96 (inactive) in assay [17]; 0.706 (inactive) in assay [18]; 0.329 in [19]. Besides, the results for the composite z-score in assay [14] and in [20] were -0.769 (inactive) and -0.144, respectively.

On to `COc1cc(NN2C(C(O)c3ccc(N(C)C)cc3)C=CC3C(=O)N(c4ccccc4)C(=O)C32)cc(OC)c1OC` (stereo not given), for which the z-score was -0.0098 in [1]; 0.808 in assay [2]; 0.181 in [3]; -0.0191 in [4]; -0.889 in assay [5]; -0.112 in [6]. Further, the z-score in assay [7] was -0.783 (inactive); in assay [8], 0.134; in assay [9], -0.0117; in assay [10], -0.815 (inactive); in assay [11] it was -1.16; in assay [12], 0.744 (inactive). The z-score in [13] is -0.581 (inactive); in [15], 0.794 (inactive); in assay [16], -0.591 (inactive); in assay [17], -0.0722 (inactive); in assay [18], -1.45 (inactive); in [19], -1.46. The composite z-score in [14] was -1.1 (inactive); in assay [20] it was 0.38.

In the case of `C=C[C@H]1C(C(=O)OCC)=CC[C@@H](c2ccccc2)N1S(=O)(=O)c1ccc(C)cc1`, the z-score in [1] is -0.438; in assay [2], -1.05; in assay [3] it was -0.708; in [4], -0.465; in assay [5] it was -1.46; in assay [6], 5.08. In addition, the z-score in assay [7] was -0.517 (inactive); in [8], -0.309; in assay [9], -1.21; in assay [10], 0.69 (inactive); in assay [11] it was 0.149; in assay [12] it was 1.32 (inactive). Also, the z-score is -0.172 (inactive) in [13]; 0.257 (inactive) in assay [15]; 1.39 (inactive) in [16]; -0.621 (inactive) in assay [17]; -0.183 (inactive) in assay [18]; -0.667 in [19]. Besides, the composite z-score was 0.319 (inactive) in [14] and 0.199 in assay [20].

In the case of `CCOC(=O)C[C@H]1[C@H](OC(=O)c2ccc(C(=O)c3ccccc3)cc2)[C@@H](NC(=O)c2ccc3ccccc3n2)c2cc(OCCCO)ccc2N1C(=O)Cc1ccc(OC)cc1`, the z-score in [1] is 0.822; in [2], 0.418; in assay [3] it was 0.113; in [4], 0.37; in assay [5] it was 0.0914; in assay [6], 0.546. The z-score was 0.295 (inactive) in assay [7]; -0.181 in [8]; -0.14 in assay [9]; 0.0291 (inactive) in [10]; -0.0031 in [11]; 1.03 (inactive) in [12]. Also, the z-score in assay [13] is 0.0487 (inactive); in assay [15], -0.75 (inactive); in assay [16], 0.0192 (inactive); in assay [17], -2.25 (inactive); in assay [18] it was -2.31 (inactive); in [19] it was 0.131. Also, the composite z-score in assay [14] is -0.0608 (inactive); in [20], -0.0961.

As to `C=CCOC(=O)[C@@H]1[C@H]2C(=O)O[C@H](c3ccccc3)[C@H](c3ccccc3)N2[C@H](c2ccc(OCCOC(=O)[C@@H]3C[C@@H]4C(=O)N[C@@H](CCCC[N+](C)(C)C)C(=O)N4[C@@H]3c3ccc(O)cc3)cc2)[C@@]12C(=O)Nc1ccc(I)cc12`, the z-score was -0.602 in [1]; 0.751 in assay [2]; -0.495 in [3]; -2.03 in [4]; -1.7 in assay [5]; -1.87 in assay [6]. For the same molecule, the z-score in assay [7] is -0.582 (inactive); in assay [8], -0.657; in assay [9], -1.1; in assay [10], 0.0416 (inactive); in assay [11], 0.945; in [12] it was -0.398 (inactive). For the same molecule, the z-score in assay [13] was -0.596 (inactive); in [15], 0.379 (inactive); in assay [16], 1.39 (inactive); in assay [17], -0.507 (inactive); in [18] it was -0.809 (inactive); in [19], -0.0426. The composite z-score in [14] was -2.02 (inactive); in [20], -0.124.

Regarding `CC1CC/C=C\[C@H]2OC34C=CCN(c5ccc6ccccc6c5)C(=O)[C@H]3N(CCCO)C(=O)[C@@H]4C2C(=O)O1` (stereo not given in full), the z-score is -0.391 in assay [1]; -0.229 in assay [2]; -0.597 in assay [3]; -0.144 in [4]; -0.143 in assay [5]; -0.519 in assay [6]. For the same molecule, the z-score in assay [7] was -0.856 (inactive); in assay [8], 0.17; in [9] it was 0.707; in assay [10], -0.525 (inactive); in assay [11], -0.829; in assay [12] it was 0.723 (inactive). Besides, the z-score in assay [13] is -0.644 (inactive); in assay [15], -0.829 (inactive); in assay [16] it was 0.822 (inactive); in [17], -0.587 (inactive); in assay [18], -0.723 (inactive); in assay [19], 0.0719. Besides, the composite z-score in assay [14] was 0.676 (inactive); in assay [20] it was 0.275.

For `O=C(Cc1ccccc1)[C@H]1C2C=CCCC(c3ccccc3)=C2CN1Cc1ccccc1` (stereo not given in full), the z-score was 0.128 in assay [1]; 0.169 in assay [2]; 0.436 in [3]; 0.743 in [4]; 0.602 in assay [5]; 0.655 in assay [6]. Besides, the z-score is 0.122 (inactive) in assay [7]; -0.196 in [8]; 0.584 in assay [9]; 0.807 (inactive) in assay [10]; 1.37 in [11]; -2.98 (inactive) in [12]. Further, the z-score is 0.806 (inactive) in assay [13]; 1.44 (inactive) in assay [15]; -0.546 (inactive) in assay [16]; 1.64 (inactive) in assay [17]; 1.29 (inactive) in assay [18]; 1.08 in assay [19]. The composite z-score is -0.658 (inactive) in [14] and -0.441 in [20].

Source of the values: PubChem BioAssay.
